For some assays here: Measured potencies and affinities stand elsewhere.

Parameters in all cases: scale not given: direction of the effect not stated beside the values
Experiment [1] concerns the target Protein translocase subunit SecA (Escherichia coli (strain K12)) (UniProt P10408). Description: Assay to Identify E. coli SecA ATPase Inhibitors. Format: functional. The following applies: 30 µM.
Experiment [2] concerns the target T1, Ubiquitin-activating enzyme e1, putative (Leishmania donovani (strain BPK282A1)) (UniProt E9BSI1).
T1 sequence (whole entry): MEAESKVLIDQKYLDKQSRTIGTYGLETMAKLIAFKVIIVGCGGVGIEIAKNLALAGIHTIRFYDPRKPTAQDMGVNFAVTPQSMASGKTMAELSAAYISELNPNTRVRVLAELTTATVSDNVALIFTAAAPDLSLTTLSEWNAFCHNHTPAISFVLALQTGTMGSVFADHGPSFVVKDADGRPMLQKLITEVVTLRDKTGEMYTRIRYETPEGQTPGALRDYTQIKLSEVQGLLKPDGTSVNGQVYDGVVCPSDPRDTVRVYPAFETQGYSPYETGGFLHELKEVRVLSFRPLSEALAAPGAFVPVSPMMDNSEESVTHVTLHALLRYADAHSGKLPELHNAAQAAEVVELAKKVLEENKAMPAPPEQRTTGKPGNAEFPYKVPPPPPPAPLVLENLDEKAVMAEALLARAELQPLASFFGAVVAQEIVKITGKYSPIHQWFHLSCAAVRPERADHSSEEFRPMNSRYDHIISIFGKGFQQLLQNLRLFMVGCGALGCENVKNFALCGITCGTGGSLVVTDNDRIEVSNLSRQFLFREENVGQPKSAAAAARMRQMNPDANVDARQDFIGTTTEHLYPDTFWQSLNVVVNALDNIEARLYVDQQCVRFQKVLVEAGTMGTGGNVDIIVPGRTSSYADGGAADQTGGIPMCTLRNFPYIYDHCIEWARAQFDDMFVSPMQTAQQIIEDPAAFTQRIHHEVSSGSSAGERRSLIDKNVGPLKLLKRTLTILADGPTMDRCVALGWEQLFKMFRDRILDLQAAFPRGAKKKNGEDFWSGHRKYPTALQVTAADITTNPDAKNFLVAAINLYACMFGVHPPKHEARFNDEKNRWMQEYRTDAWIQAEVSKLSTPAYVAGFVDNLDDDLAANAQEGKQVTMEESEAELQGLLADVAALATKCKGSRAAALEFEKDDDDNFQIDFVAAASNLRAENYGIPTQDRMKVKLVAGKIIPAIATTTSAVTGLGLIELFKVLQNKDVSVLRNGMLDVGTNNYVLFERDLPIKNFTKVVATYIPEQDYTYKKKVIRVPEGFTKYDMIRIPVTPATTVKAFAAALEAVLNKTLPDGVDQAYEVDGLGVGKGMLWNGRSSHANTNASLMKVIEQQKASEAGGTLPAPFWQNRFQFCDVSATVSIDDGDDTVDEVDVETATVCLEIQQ
The experiment in a line: Leishmania donovani Ubiquitin Activating Enzyme (LdE1). Format: functional. The following applies: 30 µM.

Experiment [3] deals with Sialic acid-binding Ig-like lectin 9 (Homo sapiens) (UniProt Q9Y336). Description: Hs-Siglec9 ALPHAscreen SOP 20170721. The following applies: 10 µM.
Sequence of Sialic acid-binding Ig-like lectin 9 (Homo sapiens) (Q9Y336 whole entry): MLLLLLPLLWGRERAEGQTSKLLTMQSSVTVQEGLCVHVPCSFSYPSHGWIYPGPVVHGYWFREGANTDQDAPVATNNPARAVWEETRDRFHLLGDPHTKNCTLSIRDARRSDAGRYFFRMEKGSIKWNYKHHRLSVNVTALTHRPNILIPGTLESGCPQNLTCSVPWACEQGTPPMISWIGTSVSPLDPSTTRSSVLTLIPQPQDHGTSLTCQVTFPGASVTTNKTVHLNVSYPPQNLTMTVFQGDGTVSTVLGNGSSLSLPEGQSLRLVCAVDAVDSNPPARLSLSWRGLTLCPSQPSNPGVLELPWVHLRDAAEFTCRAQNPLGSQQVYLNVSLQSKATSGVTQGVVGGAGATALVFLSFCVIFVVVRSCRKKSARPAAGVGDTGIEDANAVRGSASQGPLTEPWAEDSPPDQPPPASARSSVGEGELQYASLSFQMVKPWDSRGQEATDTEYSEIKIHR
Experiment [4] has as its system Trypanosoma cruzi. Description: Trypanosoma cruzi phosphomannomutase and mannose-1-phosphate guanylyltransferase assay. Format: functional. The following applies: 10 µM.
In experiment [5] the target is T2, Arginase-2, mitochondrial (Homo sapiens) (UniProt P78540).
T2 sequence (whole entry): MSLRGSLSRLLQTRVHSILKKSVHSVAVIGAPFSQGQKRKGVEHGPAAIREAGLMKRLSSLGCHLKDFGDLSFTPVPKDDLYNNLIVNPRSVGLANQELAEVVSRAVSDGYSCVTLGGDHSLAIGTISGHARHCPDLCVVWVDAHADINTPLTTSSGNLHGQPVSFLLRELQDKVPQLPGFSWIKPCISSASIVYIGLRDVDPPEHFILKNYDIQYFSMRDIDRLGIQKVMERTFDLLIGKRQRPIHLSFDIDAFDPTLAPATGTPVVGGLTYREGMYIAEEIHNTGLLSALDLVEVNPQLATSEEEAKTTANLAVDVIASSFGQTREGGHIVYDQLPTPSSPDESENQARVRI
The experiment in a line: in vitro enzyme assay to detect the production of urea directly proportional to the activity of Arginase II. Further: in the data most compounds retested in dose-response had high values. Format: functional. Conditions: 33.3 µM.

Experiment [6] has as its target T3, Proteasome subunit beta (Trypanosoma cruzi) (UniProt O96673).
T3 sequence (whole entry): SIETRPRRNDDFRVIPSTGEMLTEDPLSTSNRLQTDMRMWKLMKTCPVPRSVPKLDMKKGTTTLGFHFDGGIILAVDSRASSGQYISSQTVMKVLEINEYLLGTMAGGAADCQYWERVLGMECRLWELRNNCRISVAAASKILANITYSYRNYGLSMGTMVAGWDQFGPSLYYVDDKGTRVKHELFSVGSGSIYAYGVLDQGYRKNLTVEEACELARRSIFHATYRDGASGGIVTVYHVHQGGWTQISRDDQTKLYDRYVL
The experiment in a line: Trypanosoma cruzi proteasome chymotrypsin-like activity (TcProtChymo) assay. Further: in the data most compounds retested in dose-response had high values. Format: functional. The following applies: 9.37 µM.

Experiment [7] is filed under the species Homo sapiens. The experiment in a line: To identify inhibition of the IFN signalling (Jak-Stat) pathway via expression of an eGFP reporter gene under the control of an IFN-stimulated response element (ISRE) containing MxA promoter. The following applies: 30 µM. Format: functional. (Reporter assays use an easily measured gene product as a stand-in for the process of interest.)

The target of experiment [8] is T4, Tyrosyl-tRNA synthetase, putative (Trypanosoma cruzi (strain CL Brener)) (UniProt Q4DSP6).
T4 sequence (whole entry): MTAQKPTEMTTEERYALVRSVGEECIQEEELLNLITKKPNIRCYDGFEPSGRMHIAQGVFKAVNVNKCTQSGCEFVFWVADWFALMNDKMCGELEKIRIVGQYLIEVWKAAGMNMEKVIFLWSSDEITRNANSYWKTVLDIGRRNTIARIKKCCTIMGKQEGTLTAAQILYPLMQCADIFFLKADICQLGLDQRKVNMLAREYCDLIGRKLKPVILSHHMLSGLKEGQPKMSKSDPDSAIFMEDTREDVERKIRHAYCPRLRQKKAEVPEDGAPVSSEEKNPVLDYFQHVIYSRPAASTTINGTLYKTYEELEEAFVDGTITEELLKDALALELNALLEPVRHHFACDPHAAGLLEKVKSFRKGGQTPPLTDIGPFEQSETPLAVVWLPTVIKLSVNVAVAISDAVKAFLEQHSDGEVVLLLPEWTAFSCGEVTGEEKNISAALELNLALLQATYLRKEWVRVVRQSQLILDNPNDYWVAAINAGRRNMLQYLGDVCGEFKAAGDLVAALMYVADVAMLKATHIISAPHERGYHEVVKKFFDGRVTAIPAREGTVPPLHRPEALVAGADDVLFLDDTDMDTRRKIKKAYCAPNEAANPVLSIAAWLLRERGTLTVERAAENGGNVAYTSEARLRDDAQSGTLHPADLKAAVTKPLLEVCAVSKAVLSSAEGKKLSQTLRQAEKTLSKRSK
The experiment in a line: Trypanosoma cruzi tyrosyl tRNA synthetase (TcYRS) _High Tyrosine SOP. Further: in the data most compounds retested in dose-response had high values. It counts as functional. The following applies: 30 µM.

For experiment [9], the target named is T4, Tyrosyl-tRNA synthetase, putative (Trypanosoma cruzi (strain CL Brener)). Description: Trypanosoma cruzi tyrosyl tRNA synthetase (TcYRS) SOP. Format: functional. The following applies: 30 µM.
Experiment [10] deals with Chromo domain-containing protein 1 (Saccharomyces cerevisiae (strain ATCC 204508 / S288c) (Baker's yeast)) (UniProt P32657). The experiment in a line: ScCHD-1 Enzyme Inhibition Assay. Further: in the data most compounds retested in dose-response had high values. It counts as functional. Conditions: 30 µM.
Sequence of Chromo domain-containing protein 1 (Saccharomyces cerevisiae (strain ATCC 204508 / S288c) (Baker's yeast)) (P32657 whole entry, the tested form may be a part): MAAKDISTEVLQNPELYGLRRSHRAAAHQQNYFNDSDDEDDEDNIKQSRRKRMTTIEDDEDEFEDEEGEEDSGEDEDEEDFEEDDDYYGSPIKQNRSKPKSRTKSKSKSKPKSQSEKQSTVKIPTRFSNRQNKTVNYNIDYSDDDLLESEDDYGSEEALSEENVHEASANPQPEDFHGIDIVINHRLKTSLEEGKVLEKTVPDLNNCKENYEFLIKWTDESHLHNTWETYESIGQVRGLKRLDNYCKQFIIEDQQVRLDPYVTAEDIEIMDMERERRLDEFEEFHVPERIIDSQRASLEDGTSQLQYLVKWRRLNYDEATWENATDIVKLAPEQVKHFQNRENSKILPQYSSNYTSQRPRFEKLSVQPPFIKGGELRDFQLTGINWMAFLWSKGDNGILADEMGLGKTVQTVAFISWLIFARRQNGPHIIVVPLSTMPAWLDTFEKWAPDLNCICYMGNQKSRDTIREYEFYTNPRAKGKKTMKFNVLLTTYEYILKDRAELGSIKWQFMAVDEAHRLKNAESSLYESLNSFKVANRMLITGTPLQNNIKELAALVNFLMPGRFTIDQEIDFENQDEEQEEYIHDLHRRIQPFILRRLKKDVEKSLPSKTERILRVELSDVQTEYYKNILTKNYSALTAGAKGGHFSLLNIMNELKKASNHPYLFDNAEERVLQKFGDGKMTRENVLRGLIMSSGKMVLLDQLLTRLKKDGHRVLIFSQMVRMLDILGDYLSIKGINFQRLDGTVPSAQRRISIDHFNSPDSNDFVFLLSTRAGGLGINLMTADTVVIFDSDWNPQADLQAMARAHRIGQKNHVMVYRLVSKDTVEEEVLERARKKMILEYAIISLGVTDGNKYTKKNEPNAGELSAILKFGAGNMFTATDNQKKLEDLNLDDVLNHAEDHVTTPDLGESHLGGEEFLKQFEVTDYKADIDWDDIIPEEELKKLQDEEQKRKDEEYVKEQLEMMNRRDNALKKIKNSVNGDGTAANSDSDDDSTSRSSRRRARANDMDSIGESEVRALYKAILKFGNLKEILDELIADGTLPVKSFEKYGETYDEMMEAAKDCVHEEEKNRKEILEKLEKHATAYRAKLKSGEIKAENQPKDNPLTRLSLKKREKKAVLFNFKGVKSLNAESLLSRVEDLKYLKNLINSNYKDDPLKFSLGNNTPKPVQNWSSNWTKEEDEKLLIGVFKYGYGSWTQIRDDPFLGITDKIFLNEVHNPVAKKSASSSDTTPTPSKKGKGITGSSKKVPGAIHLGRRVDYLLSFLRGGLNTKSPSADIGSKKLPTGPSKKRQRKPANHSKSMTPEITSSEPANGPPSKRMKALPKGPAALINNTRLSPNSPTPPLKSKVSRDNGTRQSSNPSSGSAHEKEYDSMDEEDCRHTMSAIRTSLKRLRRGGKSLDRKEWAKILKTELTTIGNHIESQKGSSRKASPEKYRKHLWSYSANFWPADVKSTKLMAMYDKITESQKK

Sequence of Protein translocase subunit SecA (Escherichia coli (strain K12)) (P10408 whole entry): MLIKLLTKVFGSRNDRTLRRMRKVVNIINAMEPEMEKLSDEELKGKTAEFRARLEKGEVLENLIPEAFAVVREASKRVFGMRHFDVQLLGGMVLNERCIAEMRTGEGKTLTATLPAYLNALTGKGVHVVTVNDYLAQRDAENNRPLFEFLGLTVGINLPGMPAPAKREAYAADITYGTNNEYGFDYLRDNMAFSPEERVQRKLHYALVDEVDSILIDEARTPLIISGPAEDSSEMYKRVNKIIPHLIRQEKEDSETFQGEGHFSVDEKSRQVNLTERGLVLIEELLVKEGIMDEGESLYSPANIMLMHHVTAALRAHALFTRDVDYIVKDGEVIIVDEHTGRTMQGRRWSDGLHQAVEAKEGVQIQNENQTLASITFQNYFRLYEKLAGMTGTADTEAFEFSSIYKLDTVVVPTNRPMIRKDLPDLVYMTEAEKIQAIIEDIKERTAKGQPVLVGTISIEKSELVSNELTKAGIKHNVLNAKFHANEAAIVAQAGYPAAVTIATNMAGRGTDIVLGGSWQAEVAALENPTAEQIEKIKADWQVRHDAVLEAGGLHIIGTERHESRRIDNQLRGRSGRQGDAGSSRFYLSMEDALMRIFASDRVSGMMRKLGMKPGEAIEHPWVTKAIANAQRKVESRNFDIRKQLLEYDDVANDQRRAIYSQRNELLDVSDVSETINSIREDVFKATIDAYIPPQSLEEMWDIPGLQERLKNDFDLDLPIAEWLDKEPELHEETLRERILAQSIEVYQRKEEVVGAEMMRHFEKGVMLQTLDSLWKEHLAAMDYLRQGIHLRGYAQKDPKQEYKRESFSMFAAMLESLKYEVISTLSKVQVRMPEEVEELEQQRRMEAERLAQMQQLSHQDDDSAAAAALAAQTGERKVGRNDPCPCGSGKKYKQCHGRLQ

As to `Cc1cnc(N2CCC3(CCN(CC4CC4)C3=O)CC2)nc1`, the Percent Effect was -0.786% in experiment [1]; 16.9% in experiment [2]; -3.91% in experiment [3]; -4.13% in experiment [4]; 3.65% in experiment [5]; 8.84% in experiment [6]. In addition, the Percent Effect in experiment [7] was 17.8%; in experiment [8], 8.7%; in experiment [9], 12.5%; in [10], -11.4%.
For `COCC1CC2(CCN(Cc3cnn(C)c3)CC2)CN1C(C)C` (stereo not given), the Percent Effect in experiment [1] is -5.94%; in [2], 6.49%; in experiment [3] it was -6.16%; in [4] it was -2.82%; in experiment [5] it was -4.45%; in experiment [6] it was 11.6%. In addition, the Percent Effect in experiment [7] is 2.36%; in [8], -2.63%; in experiment [9] it was 2.56%; in [10] it was -4%.
Take `CCc1[nH]ncc1C(=O)N1CCCC(n2ccnc2C(C)C)C1` (stereo not given): the Percent Effect in experiment [1] is -3.48%; in experiment [2] it was 13.3%; in experiment [3] it was 5.91%; in experiment [4] it was 0%; in experiment [5], 0.887%; in [6] it was 0.763%. Also, the Percent Effect in experiment [7] was 25.5%; in experiment [8], 3.68%; in [9], 10.3%; in experiment [10] it was -5.4%.
`CCN(CC)C(=O)C(c1ccccc1)N1CCn2c(C)nnc2C1` (stereo not given): the Percent Effect is -4.22% in experiment [1]; 17.9% in experiment [2]; 9.65% in [3]; 7.61% in experiment [4]; 0.82% in experiment [5]; 8.45% in experiment [6]. In addition, the Percent Effect was 10.3% in experiment [7], 7.18% in experiment [8], 22.9% in [9] and -4.71% in experiment [10].
With `Cc1occc1C(=O)N1CC[C@@H](N2CCOCC2)[C@@H]1Cc1ccccc1`, the Percent Effect in [1] was -6.37%; in [2] it was 11.7%; in [3], 1.96%; in [4], 0.876%; in experiment [5], -2.83%; in [6] it was 7.33%. Besides, the Percent Effect was 0.411% in experiment [7], 8.95% in experiment [8], 15.4% in experiment [9] and -4.72% in [10].
With `CCn1nc2c(cc1=O)CN(Cc1nc(-c3ccccn3)no1)CC2`, the Percent Effect in experiment [1] is -4.5%; in experiment [2] it was 12.8%; in [3], -6.79%; in experiment [4] it was -0.469%; in experiment [5], -2.87%; in [6] it was 14.1%. For the same compound, the Percent Effect in experiment [7] was found to be 28.1%; in experiment [8], 0.478%; in experiment [9] it was 6.02%; in [10] it was 0.402%.
For `CN1CC(c2ccccc2)CC12CCN(C(=O)c1cncc(Cl)c1)CC2` (stereo not given), the Percent Effect is -4.25% in experiment [1]; 5.41% in experiment [2]; 3.4% in experiment [3]; -0.679% in experiment [4]; 0.35% in [5]; 12.3% in experiment [6]. Also, the Percent Effect is 12.2% in experiment [7], 7.98% in experiment [8], 14.6% in experiment [9] and -5.7% in experiment [10].
Take `O=C(NCC1CCOC1)Nc1ccc(OCC(F)(F)F)nc1` (stereo not given): the Percent Effect in [1] was 0.633%; in [2], 7.69%; in [3], 2.59%; in experiment [4], -1.97%; in [5] it was 8.2%; in [6], 7.76%. The Percent Effect in experiment [7] is 17.4%; in [8] it was 2.39%; in [9], 8.43%; in experiment [10], -2.87%.
